According to PubChem BioAssay AID2803 (The Scripps Research Institute Molecular Screening Center, 2010):
Out of some 2,000 compounds screened, about 1,300 (65%) were called active. No stated cut-off is given here; in the data, active means inhibition above about 43%; inactive means the rest. The set was probably picked from earlier hits. Only a sample is shown.

Biological target: Prolyl endopeptidase-like (Homo sapiens) (UniProt Q4J6C6)
Assay: human PREPL enzyme inhibitors, confirmation, biochemical, fluorescence polarization (AID 2803);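 further: 0% = protein with DMSO and 100% = wells lacking protein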
Details: recombinant PREPL, fluorescence polarization activity probe; at 5.96 µM; stronger effect = higher value

Sequence of Prolyl endopeptidase-like (Homo sapiens) (Q4J6C6 whole entry, looked up): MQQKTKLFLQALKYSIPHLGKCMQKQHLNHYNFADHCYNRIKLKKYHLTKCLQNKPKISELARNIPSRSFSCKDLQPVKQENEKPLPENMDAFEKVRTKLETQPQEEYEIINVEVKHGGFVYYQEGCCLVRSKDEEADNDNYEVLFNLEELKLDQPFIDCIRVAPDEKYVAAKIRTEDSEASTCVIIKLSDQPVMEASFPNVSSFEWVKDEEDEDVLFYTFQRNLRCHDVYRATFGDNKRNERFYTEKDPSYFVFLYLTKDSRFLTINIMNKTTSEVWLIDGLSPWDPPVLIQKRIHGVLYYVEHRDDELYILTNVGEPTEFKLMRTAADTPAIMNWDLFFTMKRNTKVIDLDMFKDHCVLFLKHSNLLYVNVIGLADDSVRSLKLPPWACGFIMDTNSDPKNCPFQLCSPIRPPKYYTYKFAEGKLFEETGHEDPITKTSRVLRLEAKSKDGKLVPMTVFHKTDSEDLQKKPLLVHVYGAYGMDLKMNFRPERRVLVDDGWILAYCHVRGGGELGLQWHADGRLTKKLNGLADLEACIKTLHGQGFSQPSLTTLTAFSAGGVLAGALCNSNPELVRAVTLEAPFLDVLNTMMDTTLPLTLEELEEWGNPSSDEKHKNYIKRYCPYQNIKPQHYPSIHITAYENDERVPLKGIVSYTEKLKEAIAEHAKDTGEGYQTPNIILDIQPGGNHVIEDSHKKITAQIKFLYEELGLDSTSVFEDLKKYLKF

inhibition, active:
CCN1C(=O)/C(=C\N2CCN(c3ccccc3)CC2)SC1=S 54.7%, Cc1ccc(NS(=O)(=O)c2ccc(N/N=C/c3ccccc3OCC(=O)O)c([N+](=O)[O-])c2)c(C)c1 46.4%, CC(C)(C)Nc1nc(-c2ccccn2)nc2ccccc12 62.5%, CC(C)n1cnc2c(NCc3ccccc3)cc(OCC3CCN(C)CC3)cc21 54.1%, Oc1c(CN2CCCC2)cc(COCc2ccccc2)c2cccnc12 69.6%, CCN1/C(=C/c2ccc3ccc(C)cc3[n+]2CC)Sc2ccccc21 52.8%, Cc1ccc(C2CC(c3cccc(C)c3)n3nc(N)nc3N2)cc1 (stereo unspecified) 53.7%, O=C1c2ccccc2C(=O)c2c1cccc2N1CCN(C/C=C/c2ccccc2)CC1 80.7%, O=C(c1cc(C(=O)N2CCN(c3ccc(F)cc3)CC2)cc([N+](=O)[O-])c1)N1CCN(c2ccc(F)cc2)CC1 47.8%, O=C1N=C(N2CCc3ccccc3C2)S/C1=C\c1ccc(O)cc1 48.4%, CCN1/C(=C\c2ccc3ccccc3[n+]2CC)Sc2cc(C)ccc21 61.6%, C[N+](C)(CCCCCC[N+](C)(C)CCCN1C(=O)c2cccc3cccc(c23)C1=O)CCCN1C(=O)c2cccc3cccc(c23)C1=O 56%, CCN(CC)c1ccc2cc(C(N)=O)/c(=N\NC(=O)c3ccncc3)oc2c1 56.2%, CC(=O)Nc1ccc(S(=O)(=O)Nc2ccc(N3CCCCC3)cc2)cc1 46.4%, CN1CCN(c2ccc(NC(=O)COc3ccc(Cl)cc3Cl)cc2)CC1 58%, Cc1ccc(OCC(=O)Nc2ccc(N3CCN(C(=O)c4ccco4)CC3)cc2)c(C)c1 52.6%, CC(=O)N1CCN(c2ccc(NCc3ccc(C(C)C)cc3)cc2)CC1 61.9%, Nc1c(C(=O)c2cccs2)sc2nsc(SCCN3CCCCC3)c12 54.6%, CC(C)CCNc1nc(N2CCCC2)c2c(c1C#N)CCN(C)C2 49%, N#C/C(=C/c1ccc(N2CCCCC2)o1)C(=O)NCCc1c[nH]c2ccccc12 78.5%, Cc1ccc(N2CCN(C3=NC(=O)/C(=C\c4cccs4)S3)CC2)cc1 44.4%, COc1ccc2cc1Oc1ccc(cc1)C[C@H]1c3cc(c(OC)cc3CCN1C)Oc1c(O)c(OC)cc3c1[C@H](C2)N(C)CC3 55.2%, CNCC[C@H](Oc1ccc(C(F)(F)F)cc1)c1ccccc1 55.1%, C#CCOCCOCCOCCNc1nc(N2CCN(C(=O)CCCCCCCCCCNC(=O)Cn3cc(CCCCCN)nn3)CC2)nc(N2CCN(C(=O)CCCCCCCCCCNC(=O)[C@H](CO)n3cc(CCCSC)nn3)CC2)n1 63.1%, CCOc1ccc2nc(N3CCCN(C(=O)Nc4ccccc4C)CC3)c(C#N)cc2c1 43.9%, CC[C@@H](C)[C@@H]1CN([C@@H](C)CN2CCC[C@H]2CN2C(N)=NC[C@H]2C(C)C)C(=N)N1CCc1ccc(Cl)c(Cl)c1 66.1%

inhibition, inactive:
Nc1ccc(Nc2ccccc2)cc1 29.3%, O=C(N/N=C/c1cccnc1)c1cc2ccccc2cc1O 5.89%, COC(=O)[C@H]1[C@H]2C[C@H]3c4[nH]c5ccccc5c4CCN3C[C@@H]2CC[C@@H]1O 22.4%, O=C(NCc1ccccn1)c1ccc2nc(-c3ccco3)c(-c3ccco3)nc2c1 39.2%, COCCN(CCOC)c1nc(N)c2c(N)nc3c(c2c1C#N)CC(=O)N3Cc1ccc(Cl)cc1 19.2%, C[C@@H](CN1CCC[C@H]1CN1C(N)=NC[C@@H]1Cc1ccccc1)N1C[C@@H](Cc2ccccc2)N(CCCC2CCCC2)C1=N 42.6%, CCC(CO)Oc1cc(NCc2ccccc2)c2ncn(C3CCCC3)c2c1 (stereo unspecified) 12%, COc1ccc(NC(C)=O)cc1NC(=O)CN1CCN(C2c3ccccc3-c3ccccc32)CC1 37.7%, Cc1nc([N+](=O)[O-])nn1C12CC3CC(CC(Br)(C3)C1)C2 8.94%, Cc1ccccc1OCC(=O)Nc1ccc(N2CCN(C(=O)C(C)C)CC2)c(Cl)c1 42.7%, Cn1c(CCN2CCCCCC2)nc2cc(NC(=O)Nc3ccccc3)ccc21 38.1%, Oc1ccc2ccccc2c1N=Nc1nccs1 40.4%, O=C(NNc1c2ccccc2nc2ccccc12)c1cc2ccccc2cc1O 23.9%, Cc1ccc(Nc2ccccc2N)cc1 32.1%, O=C1N[C@H](Cc2c[nH]c3ccccc23)COC(=O)[C@H](Cc2ccc(F)cc2)C/C=C\C[C@H]1CC(=O)N(CCO)Cc1ccccc1 34.5%, O=C(OCC(=O)N1CCN(c2ccccc2)CC1)c1ccc([N+](=O)[O-])s1 22.6%, CC1CCN(C(=O)c2ccc3c(c2)NC(=O)CN3)CC1 12.2%, COC(=O)Cc1nc2ccccc2[nH]1 7.22%, COc1cc2c(cc1O)[C@H](Cc1ccc(Oc3cc(C[C@@H]4NCCc5cc(OC)c(O)cc54)ccc3O)cc1)NCC2 37.1%, COc1ccc2cc(C(=O)C3CCCN(C(=O)c4sc(C)nc4C)C3)ccc2c1 (stereo unspecified) 31.8%
